Source: PubChem BioAssay (NCATS)
Where “and” joins values, the source holds several entries; their conditions need not be identical. Identical values can stand only once. Results filed as inconclusive are left out. Calls of active or inactive are those of the source. Unless noted, calls come from the whole dose curve; as a rule, active = well fitted curve in the direction sought with a large enough effect; inconclusive = small, poorly fitted or top-dose-only effect, or another doubt; inactive = no such curve, though single readings can be large; an effect the other way counts as inactive or inconclusive.

Key:
[1] = AP1 Signaling Pathway (AID 357; active = well fitted curve in either direction with a large enough effect, not every such curve was filed as active;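 note: ME-180 reporter cells stimulated with EGF at its EC50 level; % is set by controls: 0 for no effect and ±100 for the full control effect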); details: ME-180 AP-1-bla reporter, EGF-induced, beta-lactamase ratio, 5 h
Method in brief: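 Read-out was the 460nm/530nm emission ratio (excitation 405nm) after CCF4 loading for 2.5 hours at room temperature. Cells carried an AP-1-driven beta-lactamase reporter, were stimulated with EC50 EGF plus compound for 5 hours, and AC50 values came from titrations.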

[2] = molecular target: Cytochrome P450 1A2 (Homo sapiens) (UniProt P05177); test: p450-cyp1a2 (AID 410; calls by dose curve; note: potency is the fitted concentration of half-maximal effect;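 for activity change, negative = inhibition: -100% = full effect of reference inhibitor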); details: recombinant CYP1A2, luciferin-ME demethylation, luminescence; series mostly up to 57 µM
Method in brief: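 Human CYP1A2 (20nM) demethylated Luciferin-ME at its Km (100uM) in 100mM KPO4. After 10 min compound preincubation, NADPH regeneration ran the reaction 60 min at room temperature. Luciferin was read by luminescence, normalized to 57 uM furafylline.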

[3] = NFAT Signaling Pathway (AID 444; active = well fitted curve in either direction with a large enough effect, not every such curve was filed as active;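 note: carbachol stimulus at about its EC50 of 1 µM final; % is set by controls: 0 for no effect and ±100 for the full control effect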); details: Jurkat NFAT-bla M1, carbachol, beta-lactamase ratio, 5 h; at 7.69 µM (top of the series) unless noted
Method in brief: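 Jurkat cells carrying an NFAT-driven β-lactamase reporter and co-transfected muscarinic M1 receptor were treated with compound plus carbachol (1 uM final, an EC50 level) for 5 h at 37 °C. CCF4 loading followed for 1 h at RT; 460/530 nm ratio gave %activity.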

[4] = Stat Signaling Pathway (AID 446; active = well fitted curve in either direction with a large enough effect, not every such curve was filed as active;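 note: ME-180 cervical cancer cells given 40 pM IL-6 alongside compound; SIE-controlled beta-lactamase reporter measured as 460/530 nm FRET emission ratio; % is set by controls: 0 for no effect and ±100 for the full control effect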); details: ME-180 SIE beta-lactamase reporter, IL-6 stimulated, 5 h
Method in brief: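 Screening format detects activators and inhibitors alike: ME-180 SIE-bla cells stimulated at 40 pM IL-6 for 5 hrs with compound, then dual-emission beta-lactamase read at 405 nm excitation.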

[5] = molecular target: Glucocorticoid receptor (Homo sapiens) (UniProt P04150); test: GR-GFP Redistribution (AID 450;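 active = compounds whose dose series gives a full or clear partial fitted curve of increased nuclear translocation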; note: potency is the fitted concentration of half-maximal effect); details: U2OS GR-GFP nuclear translocation, laser cytometry, 2 h
[6] = molecular target: Glucocorticoid receptor (Homo sapiens) (UniProt P04150); test: GR-EFC Redistribution (AID 451; calls by dose curve; note: potency is the fitted concentration of half-maximal effect); details: CHO-K1 GR-EFC translocation, beta-gal luminescence, 2 h
Method in brief: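 CHO-K1 cells stably expressing nuclear-localized β-gal enzyme acceptor and GR fused C-terminally to the enzyme donor fragment; ligand-driven nuclear translocation restores β-gal by complementation. Compounds titrated up to 46 uM final, 2 h at 37 °C; luminescence read.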

[7] = molecular target: Mitogen-activated protein kinase 10 (Mus musculus) (UniProt Q61831); test: JNK3 AlphaScreen Assay (AID 530; active = well fitted curve in either direction with a large enough effect, not every such curve was filed as active;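 note: kinase came from lysate of stimulated human HepG2 cells; signal reports phosphorylation of biotinylated GST-cJun 1-79 at Ser73 with 10 µM ATP; % is set by controls: 0 for no effect and ±100 for the full control effect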); details: JNK3 lysate, c-Jun phosphorylation; series mostly up to 57.1 µM
Method in brief: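 JNK3 came from HepG2 lysates pre-activated with IL-1beta and TNF-alpha and phosphorylated biotinylated GST-cJun (1-79) at 10 uM ATP, pH 7.6, room temperature. Compounds were titrated. AlphaScreen signal used anti-phospho-cJun (Ser73) antibody.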

[8] = molecular target: 3',5'-cyclic-AMP phosphodiesterase 4B (Homo sapiens) (UniProt Q07343); test: qHTS Assay for Inhibitors of PDE-IV (AID 607; active = well fitted activation curve with a large enough effect in the main read-out, with a control signal flat, not every such curve was filed as active; note: % of control where 0% means no effect); details: HEK293 ACTOne CNG channel cells, membrane potential fluorescence; series mostly up to 22.9 µM
Method in brief: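 The readout is membrane depolarisation from a cAMP-sensing CNG channel, detected with a potential dye at ex 535/em 590. Cells were HEK293-derived (endogenous PDE-IV) at 1000 cells/well, titrated up to 22.9 uM final.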

[9] = qHTS Assay for Lipid Storage Modulators (AID 1519; calls by dose curve); details: Drosophila S3 cells, BODIPY lipid droplet/cell ratio, laser cytometry, cells loaded with oleic acid; for activity change, negative = inhibition: at 25.7 µM (top of the series)
Method in brief: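 Cells seeded at 5,000 per well were treated with compounds over a concentration series and loaded with oleic acid (400 uM, as added). Lipid droplet fluorescence (488 nm excitation, 500-530 nm channel) was read by laser-scanning cytometry and normalized to 20 uM Triacsin C.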

[10] = molecular target: ATP-dependent 6-phosphofructokinase (Trypanosoma brucei brucei) (UniProt O15648); test: qHTS Assay to Find Inhibitors of T. brucei phosphofructokinase: hit validation (AID 492961); details: T. brucei PFK, ADP-Glo luminescence; series mostly up to 24.3 µM
Method in brief: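 PFK 1.25 nM, F6P 0.5 mM, ATP 0.1 mM, MgCl2 5 mM, 0.1 M TEA pH 8.0, Tween20 0.01%, BSA 0.1%; 45 min RT. ADP-Glo two-step detection, luminescence. qHTS titration; curve fitting with curve-class categorization.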

[11] = molecular target: Ubiquitin carboxyl-terminal hydrolase 1 (Homo sapiens) (UniProt O94782); test: Inhibitors of USP1/UAF1: Pilot qHTS (AID 504865); details: purified USP1/UAF1, Ub-rhodamine cleavage fluorescence; series mostly up to 54.9 µM;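 note: rhodamine fluorescence freed from ubiquitin-rhodamine substrate followed over time; top concentration of the series differs between compounds; % is set by controls: 0 for no effect and ±100 for the full control effect; nearly all actives have a fitted effect of over 35% in size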
Method in brief: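 Enzyme-free wells gave the negative control, while test wells held 1nM USP1/UAF1 preincubated with compound for 15 min at room temperature. Ub-Rho at 150nM final started the reaction, and fluorescence at 480/540 nm was recorded kinetically.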

[12] = molecular target: Luciferin 4-monooxygenase (Photinus pyralis) (UniProt P08659); test: Biochemical firefly luciferase enzyme assay for NPC (AID 624030);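 note: purified P. pyralis luciferase at 10 nM with luciferin and ATP substrate; 0% = DMSO and -100% = full luciferase inhibition by PTC124 control; nearly all actives have a fitted effect of over 70% in size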; details: purified P. pyralis luciferase, luminescence, 5 min; series mostly up to 58.6 µM
Method in brief: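 Counter-screen for direct inhibition of the luciferase enzyme by approved-drug library compounds, run at 10 nM enzyme in 50 mM Tris acetate (final). Luminescence was read within 5 min of enzyme-buffer addition and normalized to PTC124 versus DMSO (0%).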

[13] = qHTS profiling for inhibitors of Plasmodium falciparum proliferation (AID 504749);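 note: 0% = DMSO vehicle and full inhibition = artemisinin control; nearly all actives have a fitted effect of over 60% in size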; details: P. falciparum in erythrocytes, SYBR Green DNA, 72 h, at 12.8 µM (top of the series)
Method in brief: (§1)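 P. falciparum-infected erythrocytes (0.3% parasitemia, 2.5% hematocrit final) were exposed to compounds for 72 h at 37 C in 5% CO2, then lysed with SYBR Green buffer overnight at room temperature; parasite DNA fluorescence was normalized to artemisinin and DMSO controls.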

AS120 = test: as above; details: P. falciparum in erythrocytes, SYBR Green DNA, 72 h; series mostly up to 28.7 µM
Method in brief: as §1

CP238 = test: as above; details: P. falciparum in erythrocytes, SYBR Green DNA, 72 h; series mostly up to 12.8 µM
Method in brief: as §1

CP250 = test: as above; details: P. falciparum in erythrocytes, SYBR Green DNA, 72 h; series mostly up to 12.8 µM
Method in brief: as §1

CP262 = test: as above; details: P. falciparum in erythrocytes, SYBR Green DNA, 72 h; series mostly up to 12.8 µM
Method in brief: as §1

CP265 = test: as above; details: P. falciparum in erythrocytes, SYBR Green DNA, 72 h; series mostly up to 12.8 µM
Method in brief: as §1

FAB9 = test: as above; details: P. falciparum in erythrocytes, SYBR Green DNA, 72 h; series mostly up to 12.8 µM
Method in brief: as §1

[14] = molecular target: alpha-glucosidase (Oryza sativa, rice) (UniProt Q653V4); test: Counterscreen for Glucocerebrosidase Inhibitors: qHTS Assay for Rice alpha-Glucosidase at pH 5.0 (AID 997); details: rice alpha-glucosidase enzyme activity; series mostly up to 76.9 µM;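 note: 0% = full activity with enzyme and -100% = basal without enzyme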
Method in brief: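 Rice alpha-glucosidase (4 nM final) with 400 uM 4-methylumbelliferyl-alpha-D-glucopyranoside in citrate buffer pH 5.0, 20 min at room temperature, stopped at pH 10; fluorescence 365/440 nm, compounds 0.7 nM–77 uM, AC50 from Hill fits.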

[15] = at 7.69 µM (top of the series) unless noted
[16] = measured here: cell count channel max response
[17] = measured here: lipid channel max response

Sequence of Glucocorticoid receptor (Homo sapiens) (P04150 whole entry, looked up, the tested form may be a part): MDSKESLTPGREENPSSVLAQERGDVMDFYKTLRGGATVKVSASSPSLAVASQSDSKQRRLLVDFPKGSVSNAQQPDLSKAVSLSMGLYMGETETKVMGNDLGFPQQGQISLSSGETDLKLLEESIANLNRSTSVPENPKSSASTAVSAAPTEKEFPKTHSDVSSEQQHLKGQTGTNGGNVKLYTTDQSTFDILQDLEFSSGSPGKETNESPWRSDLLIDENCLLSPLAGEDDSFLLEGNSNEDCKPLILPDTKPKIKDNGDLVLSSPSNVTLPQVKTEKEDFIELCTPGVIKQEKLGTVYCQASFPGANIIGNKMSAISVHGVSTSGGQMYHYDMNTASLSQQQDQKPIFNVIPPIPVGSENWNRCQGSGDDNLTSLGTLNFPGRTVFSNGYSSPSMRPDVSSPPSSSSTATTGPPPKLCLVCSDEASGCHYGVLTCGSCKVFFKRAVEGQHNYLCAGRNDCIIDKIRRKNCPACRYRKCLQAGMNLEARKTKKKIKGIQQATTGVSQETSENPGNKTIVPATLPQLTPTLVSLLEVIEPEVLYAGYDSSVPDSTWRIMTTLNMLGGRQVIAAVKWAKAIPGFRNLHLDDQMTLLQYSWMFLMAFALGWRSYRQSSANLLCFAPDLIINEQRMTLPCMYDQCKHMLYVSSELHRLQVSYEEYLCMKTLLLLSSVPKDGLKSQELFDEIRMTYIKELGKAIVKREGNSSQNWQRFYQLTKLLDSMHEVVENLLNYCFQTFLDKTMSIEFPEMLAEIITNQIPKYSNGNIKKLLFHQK
Sequence of Cytochrome P450 1A2 (Homo sapiens) (P05177 whole entry, looked up): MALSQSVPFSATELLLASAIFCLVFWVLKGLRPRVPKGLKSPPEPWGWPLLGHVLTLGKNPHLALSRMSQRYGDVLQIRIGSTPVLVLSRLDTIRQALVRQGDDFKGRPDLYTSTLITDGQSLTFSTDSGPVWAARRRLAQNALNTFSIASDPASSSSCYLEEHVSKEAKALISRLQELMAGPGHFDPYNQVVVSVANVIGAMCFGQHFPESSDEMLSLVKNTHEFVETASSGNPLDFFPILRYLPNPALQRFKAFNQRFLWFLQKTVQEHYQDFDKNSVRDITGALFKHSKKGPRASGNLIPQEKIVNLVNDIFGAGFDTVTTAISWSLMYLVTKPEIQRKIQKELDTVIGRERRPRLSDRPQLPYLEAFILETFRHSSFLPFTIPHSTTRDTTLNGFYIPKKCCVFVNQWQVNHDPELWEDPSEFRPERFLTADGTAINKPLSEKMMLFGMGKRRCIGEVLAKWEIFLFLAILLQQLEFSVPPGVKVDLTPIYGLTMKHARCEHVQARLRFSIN
Sequence of ATP-dependent 6-phosphofructokinase (Trypanosoma brucei brucei) (O15648 whole entry, looked up): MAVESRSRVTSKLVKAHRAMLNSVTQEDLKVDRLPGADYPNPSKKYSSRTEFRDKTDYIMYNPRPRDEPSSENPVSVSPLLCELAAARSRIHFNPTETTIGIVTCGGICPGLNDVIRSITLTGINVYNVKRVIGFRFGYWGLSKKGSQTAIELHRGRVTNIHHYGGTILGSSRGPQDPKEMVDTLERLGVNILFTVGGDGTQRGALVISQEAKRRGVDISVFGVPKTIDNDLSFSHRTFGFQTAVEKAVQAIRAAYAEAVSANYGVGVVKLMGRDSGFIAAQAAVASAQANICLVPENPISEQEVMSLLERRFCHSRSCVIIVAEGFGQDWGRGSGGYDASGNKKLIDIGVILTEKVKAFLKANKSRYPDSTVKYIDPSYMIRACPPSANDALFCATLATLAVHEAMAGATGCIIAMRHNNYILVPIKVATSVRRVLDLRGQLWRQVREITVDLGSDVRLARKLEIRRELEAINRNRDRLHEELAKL
Sequence of Ubiquitin carboxyl-terminal hydrolase 1 (Homo sapiens) (O94782 whole entry, looked up): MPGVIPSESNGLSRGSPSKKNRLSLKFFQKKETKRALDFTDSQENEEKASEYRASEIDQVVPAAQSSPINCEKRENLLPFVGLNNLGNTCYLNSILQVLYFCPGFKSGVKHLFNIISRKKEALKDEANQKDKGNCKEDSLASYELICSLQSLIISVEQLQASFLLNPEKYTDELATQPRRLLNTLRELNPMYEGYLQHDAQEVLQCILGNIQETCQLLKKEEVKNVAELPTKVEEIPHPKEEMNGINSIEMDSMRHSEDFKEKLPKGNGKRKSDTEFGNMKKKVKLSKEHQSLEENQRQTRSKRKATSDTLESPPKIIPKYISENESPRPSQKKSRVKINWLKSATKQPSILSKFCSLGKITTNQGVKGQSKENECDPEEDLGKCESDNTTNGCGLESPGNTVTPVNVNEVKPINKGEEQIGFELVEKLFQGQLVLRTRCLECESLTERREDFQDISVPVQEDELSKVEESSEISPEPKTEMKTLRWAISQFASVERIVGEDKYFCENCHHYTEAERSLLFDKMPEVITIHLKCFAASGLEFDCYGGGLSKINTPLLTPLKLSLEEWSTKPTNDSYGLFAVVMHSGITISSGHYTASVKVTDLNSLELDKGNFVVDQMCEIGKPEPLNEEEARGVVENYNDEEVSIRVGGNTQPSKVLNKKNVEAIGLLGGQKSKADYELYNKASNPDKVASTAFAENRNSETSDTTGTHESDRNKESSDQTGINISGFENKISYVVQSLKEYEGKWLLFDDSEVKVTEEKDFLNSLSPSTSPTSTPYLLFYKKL
Sequence of Luciferin 4-monooxygenase (Photinus pyralis) (P08659 whole entry, looked up): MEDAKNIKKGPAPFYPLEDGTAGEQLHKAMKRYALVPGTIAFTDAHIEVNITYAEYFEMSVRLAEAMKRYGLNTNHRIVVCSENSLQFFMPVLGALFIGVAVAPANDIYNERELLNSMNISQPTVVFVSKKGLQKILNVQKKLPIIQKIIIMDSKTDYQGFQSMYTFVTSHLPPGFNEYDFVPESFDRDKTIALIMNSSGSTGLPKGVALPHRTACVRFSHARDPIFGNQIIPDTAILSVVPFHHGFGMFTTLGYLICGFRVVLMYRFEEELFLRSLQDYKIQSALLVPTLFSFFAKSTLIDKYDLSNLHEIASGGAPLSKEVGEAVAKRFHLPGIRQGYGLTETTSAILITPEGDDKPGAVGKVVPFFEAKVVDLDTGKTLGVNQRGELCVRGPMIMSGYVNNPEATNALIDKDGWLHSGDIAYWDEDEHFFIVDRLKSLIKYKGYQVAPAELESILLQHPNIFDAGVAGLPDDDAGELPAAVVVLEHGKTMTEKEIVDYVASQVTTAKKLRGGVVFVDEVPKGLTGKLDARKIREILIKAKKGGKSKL
Sequence of 3',5'-cyclic-AMP phosphodiesterase 4B (Homo sapiens) (Q07343 whole entry, looked up): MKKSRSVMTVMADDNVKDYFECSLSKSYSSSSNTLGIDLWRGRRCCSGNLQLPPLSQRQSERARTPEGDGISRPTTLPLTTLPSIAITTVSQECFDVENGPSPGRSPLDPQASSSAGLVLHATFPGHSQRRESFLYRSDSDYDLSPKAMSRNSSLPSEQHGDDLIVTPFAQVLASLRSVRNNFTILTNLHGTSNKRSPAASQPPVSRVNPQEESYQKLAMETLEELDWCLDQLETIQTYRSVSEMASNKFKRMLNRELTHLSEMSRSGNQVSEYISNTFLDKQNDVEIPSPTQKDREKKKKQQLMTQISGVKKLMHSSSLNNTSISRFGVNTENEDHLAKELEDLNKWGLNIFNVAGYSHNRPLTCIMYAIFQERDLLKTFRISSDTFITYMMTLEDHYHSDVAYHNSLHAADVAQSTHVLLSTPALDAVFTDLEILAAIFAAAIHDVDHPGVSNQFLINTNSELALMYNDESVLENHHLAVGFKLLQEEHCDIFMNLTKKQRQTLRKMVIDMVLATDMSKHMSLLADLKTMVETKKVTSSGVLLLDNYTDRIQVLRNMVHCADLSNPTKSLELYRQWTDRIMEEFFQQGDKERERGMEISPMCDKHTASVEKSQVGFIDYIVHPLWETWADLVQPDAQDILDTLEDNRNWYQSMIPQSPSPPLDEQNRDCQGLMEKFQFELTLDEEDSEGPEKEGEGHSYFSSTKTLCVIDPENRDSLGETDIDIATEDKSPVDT

CO[C@H]1C[C@@H](O[C@@H]2[C@H](C)[C@H](O[C@@H]3O[C@@H](C)C[C@@H](N(C)C)[C@@H]3O)[C@H](C)C[C@]3(CO3)C(=O)[C@H](C)[C@H](O)[C@H](C)[C@H](C)OC(=O)[C@@H]2C)O[C@@H](C)[C@H]1O
inactive: activity change, negative = inhibition [1, 15] 2.97% [at 17.2 µM] | Potency [2] | activity change, negative = inhibition [3] 8.23% [at 17.2 µM] | activity, negative = inhibition [4, 15] -6.44% [at 17.2 µM] | Potency [5] > 20.6 µM | Potency [6] > 20.6 µM | Potency [7] | Potency [8] | activity change, negative = inhibition [9] 1.28% | outcome [10] | Potency [11] | outcome [12] | activity, negative = inhibition ([13]; parasite line A) -15.5% | activity, negative = inhibition ([13]; parasite line B) -11.7% | Potency (AS120) | Potency (CP238) | Potency (CP250) | Potency (CP262) | Potency (CP265) | Potency (FAB9)
11.6%: max response [9, 17]
9.47%: max response [9, 16]

CC1(C)O[C@@H]2C[C@H]3[C@H]4C[C@H](F)C5=CC(=O)C=C[C@@]5(C)[C@@H]4[C@H](O)C[C@]3(C)[C@]2(C(=O)CO)O1
-24%: max response [9, 16]
-28.6%: max response [9, 17]
inactive: activity change, negative = inhibition [1, 15] 21.4% [at 17.2 µM] | Potency [2] | activity change, negative = inhibition [3] -5.12% [at 17.2 µM] | activity, negative = inhibition [4, 15] -5.69% [at 17.2 µM] | Potency [8] | activity change, negative = inhibition [9] -4.94% | outcome [10] | outcome [12] | activity, negative = inhibition ([13]; parasite line A) -1.94% | activity, negative = inhibition ([13]; parasite line B) 13.2% | Potency (AS120) | Potency (CP238) | Potency (CP250) | Potency (CP262) | Potency (CP265) | Potency (FAB9)
active: Potency [5] 0.00395 µM | Potency [6] 0.00485 µM

CC(=O)O[C@@H](C)C[N+](C)(C)C
-2.61%: max response [9, 16]
-4.64%: max response [9, 17]
inactive: activity change, negative = inhibition ([1]; at 17.2 µM (top of the series)) 20.9% | activity change, negative = inhibition ([1]; at 38 µM (top of the series)) 13.8% | Potency [2] | activity, negative = inhibition ([4]; at 17.2 µM (top of the series)) -1.77% | activity, negative = inhibition ([4]; at 38 µM (top of the series)) 30.8% | Potency [5] > 46 µM and > 20.6 µM | Potency [6] > 46 µM and > 20.6 µM | Potency [7] | outcome [14] | activity change, negative = inhibition [9] -1.12% | outcome [10] | Potency [11] | outcome [12] | activity, negative = inhibition ([13]; parasite line A) 0.161% | activity, negative = inhibition ([13]; parasite line B) 7.9% | Potency (AS120) | Potency (CP238) | Potency (CP250) | Potency (CP262) | Potency (CP265) | Potency (FAB9)

CN1[C@@H](CC(=O)c2ccccc2)CCC[C@@H]1C[C@@H](O)c1ccccc1
inactive: activity change, negative = inhibition ([1]; at 17.2 µM (top of the series)) -1.05% | activity change, negative = inhibition ([1]; at 38 µM (top of the series)) 6.06% | activity, negative = inhibition ([4]; at 17.2 µM (top of the series)) 0.159% | activity, negative = inhibition ([4]; at 38 µM (top of the series)) -8.54% | Potency [7] | outcome [14] | activity change, negative = inhibition [9] -0.989% | Potency [11]
active: Potency [2] 31.6 µM and 5.01 µM
-6.75%: max response [9, 17]
-6.57%: max response [9, 16]
